Measurements published in PubChem BioAssay (EPA / NIEHS).
The source made the active and inactive calls. How the source made its calls: active means hit-call score of the fitted dose curve at least 0.9, where 1 is the maximum; inactive means score below 0.9.

Assays:
[1] = read-out: Human Leukocyte Antigen - DR isotype (HLADR), HLA-DRA (gene 3122); assay: BSK_BE3C_HLADR: BioMAP Diversity Plus: BE3C Assay for Human Leukocyte Antigen - DR isotype (HLADR) Biomarker Activity (AID 2283032); settings: primary human bronchial epithelial cells; actives raise or lower the signal
Outline: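 BioMAP BE3C format: human bronchial epithelium, 24 h compound treatment, ELISA detection of HLA-DR, with bidirectional analysis relative to DMSO.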

[2] = read-out: Vascular cell adhesion molecule 1 (VCAM1), VCAM1 (gene 7412); assay: BSK_4H_VCAM1: BioMAP Diversity Plus: 4H Assay for Vascular cell adhesion molecule 1 (VCAM1) Biomarker Activity (AID 2283033); settings: primary human endothelial cells (HUVEC); actives raise or lower the signal
Outline: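 In this human endothelial (HUVEC) system, biomarker ELISA was run 24 h after compound addition, and total protein in parallel wells was assessed by SRB at 560 nm; DMSO served as negative control.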

[3] = read-out: Interferon-gamma inducible Protein 10 (IP10), CXCL10 (gene 3627); assay: BSK_BE3C_IP10: BioMAP Diversity Plus: BE3C Assay for Interferon-gamma inducible Protein 10 (IP10) Biomarker Activity (AID 2283034); settings: primary human bronchial epithelial cells; actives raise or lower the signal
Outline: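 BE3C cells (human bronchial epithelial, primary); 24 h exposure; ELISA for IP-10; DMSO-referenced bidirectional fit.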

[4] = read-out: Monokine induced gamma interferon (MIG), CXCL9 (gene 4283); assay: BSK_BE3C_MIG: BioMAP Diversity Plus: BE3C Assay for Monokine induced gamma interferon (MIG) Biomarker Activity (AID 2283035); settings: primary human bronchial epithelial cells; actives raise or lower the signal;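 further: MIG protein measured by ELISA in BE3C cultures after 24 h of dosing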
Outline: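 hu bronchial epithelial 1° cells, 24 h cpd; MIG by ELISA; bidirectional fit, DMSO = baseline.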

[5] = read-out: Transforming growth factor beta 1 (TGFb1), TGFB1 (gene 7040); assay: BSK_BE3C_TGFb1: BioMAP Diversity Plus: BE3C Assay for Transforming growth factor beta 1 (TGFb1) Biomarker Activity (AID 2283036;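 further: TGF-b1 protein level measured by ELISA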); settings: primary human bronchial epithelial cells; actives raise or lower the signal
Outline: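 TGF-b1 measured via ELISA, 24 h after chemical dosing of human bronchial epithelial cells (BE3C). Overt cytotoxicity assessed in parallel by SRB (0.1%, TCA-fixed, 560 nm); analysis bidirectional relative to DMSO.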

[6] = read-out: Plasminogen activator inhibitor-1 (PAI1), SERPINE1 (gene 5054); assay: BSK_BE3C_PAI1: BioMAP Diversity Plus: BE3C Assay for Plasminogen activator inhibitor-1 (PAI1) Biomarker Activity (AID 2283037); settings: primary human bronchial epithelial cells; actives raise or lower the signal
Outline: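 In this multiplexed primary-cell system, bronchial epithelial cells receive test chemical and are sampled at 24 h. PAI-1 is read by ELISA, with DMSO serving as negative control for bidirectional fitting.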

[7] = read-out: urokinase plasminogen activator (uPA), PLAU (gene 5328); assay: BSK_BE3C_uPA: BioMAP Diversity Plus: BE3C Assay for urokinase plasminogen activator (uPA) Biomarker Activity (AID 2283038); settings: primary human bronchial epithelial cells; actives raise or lower the signal;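 further: uPA protein level quantified by ELISA in cell cultures; uPA read one day after compound addition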
Outline: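 Human primary bronchial epithelial cells were exposed to chemical for 24 h, then uPA levels were measured by ELISA. Responses were fitted bidirectionally against DMSO as negative control and baseline. Parallel SRB staining of total protein gauged overt cytotoxicity.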

[8] = read-out: Urokinase-type plasminogen activator receptor (uPAR), PLAUR (gene 5329); assay: BSK_BE3C_uPAR: BioMAP Diversity Plus: BE3C Assay for Urokinase-type plasminogen activator receptor (uPAR) Biomarker Activity (AID 2283039); settings: primary human bronchial epithelial cells; actives raise or lower the signal;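 further: cells exposed to compound for one day before measurement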
Outline: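 Chemically treated human bronchial epithelial cells (lung primary) are assayed for uPAR by ELISA after 24 h, with data fitted in both directions using DMSO as negative control.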

[9] = read-out: Interleukin-6 (IL6), IL6 (gene 3569); assay: BSK_CASM3C_IL6: BioMAP Diversity Plus: CASM3C Assay for Interleukin-6 (IL6) Biomarker Activity for (AID 2283040); settings: primary human coronary artery smooth muscle cells; actives raise or lower the signal
[10] = read-out: Tissue plasminogen activator (tPA), PLAT (gene 5327); assay: BSK_BE3C_tPA: BioMAP Diversity Plus: BE3C Assay for Tissue plasminogen activator (tPA) Biomarker Activity (AID 2283041); settings: primary human bronchial epithelial cells; actives raise or lower the signal
Outline: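 Using human lung primary bronchial epithelial cells, tPA was measured by ELISA 24 h after dosing; data fitted relative to DMSO.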

[11] = read-out: Interleukin-8 (IL8), CXCL8 (gene 3576); assay: BSK_CASM3C_IL8: BioMAP Diversity Plus: CASM3C Assay for Interleukin-8 (IL8) Biomarker Activity (AID 2283042); settings: primary human coronary artery smooth muscle cells; actives raise or lower the signal;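 further: IL-8 protein level quantified by ELISA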
[12] = read-out: Human Leukocyte Antigen - DR isotype (HLADR), HLA-DRA (gene 3122); assay: BSK_CASM3C_HLADR: BioMAP Diversity Plus: CASM3C Assay for Human Leukocyte Antigen - DR isotype (HLADR) Biomarker Activity (AID 2283043); settings: primary human coronary artery smooth muscle cells; actives raise or lower the signal;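 further: cell-surface HLA-DR protein level quantified by ELISA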
[13] = read-out: Macrophage colony-stimulating factor (MCSF), CSF1 (gene 1435); assay: BSK_CASM3C_MCSF: BioMAP Diversity Plus: CASM3C Assay for Macrophage colony-stimulating factor (MCSF) Biomarker Activity (AID 2283044); settings: primary human coronary artery smooth muscle cells; actives raise or lower the signal;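 further: M-CSF protein amount quantified by ELISA after 24 h exposure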
[14] = read-out: Low-density lipoprotein receptor (LDLR), LDLR (gene 3949); assay: BSK_CASM3C_LDLR: BioMAP Diversity Plus: CASM3C Assay for Low-density lipoprotein receptor (LDLR) Biomarker Activity (AID 2283045); settings: primary human coronary artery smooth muscle cells; actives raise or lower the signal;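 further: LDLR protein level on the cell surface quantified by ELISA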
[15] = read-out: Monocyte Chemoattractant Protein-1 (MCP1), CCL2 (gene 6347); assay: BSK_CASM3C_MCP1: BioMAP Diversity Plus: CASM3C Assay for Monocyte Chemoattractant Protein-1 (MCP1) Biomarker Activity (AID 2283046); settings: primary human coronary artery smooth muscle cells; actives raise or lower the signal;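 further: MCP-1 level quantified by ELISA 24 h after dosing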
[16] = BSK_CASM3C_Proliferation: Cell Proliferation Assessment in the BioMAP Diversity Plus: CASM3C Assay (AID 2283047); settings: primary human coronary artery smooth muscle cells;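 further: sulforhodamine B total protein stain as relative cell number at 560 nm; sub-confluent cells exposed 48 h before staining; fitted both ways against DMSO so gain or loss of cell number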
[17] = read-out: Monokine induced gamma interferon (MIG), CXCL9 (gene 4283); assay: BSK_CASM3C_MIG: BioMAP Diversity Plus: CASM3C Assay for Monokine induced gamma interferon (MIG) Biomarker Activity (AID 2283048); settings: primary human coronary artery smooth muscle cells; actives raise or lower the signal
[18] = read-out: serum amyloid A (SAA), SAA1 (gene 6288); assay: BSK_CASM3C_SAA: BioMAP Diversity Plus: CASM3C Assay for serum amyloid A (SAA) Biomarker Activity (AID 2283049); settings: primary human coronary artery smooth muscle cells; actives raise or lower the signal;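 further: SAA protein level quantified by ELISA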
[19] = BSK_CASM3C_SRB: Viability Assessment in the BioMAP Diversity Plus: CASM3C Assay (AID 2283050); settings: primary human coronary artery smooth muscle cells;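 further: total protein by SRB staining as cytotoxicity measure in parallel cultures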
[20] = read-out: Thrombomodulin, THBD (gene 7056); assay: BSK_CASM3C_Thrombomodulin: BioMAP Diversity Plus: CASM3C Assay for Thrombomodulin Biomarker Activity (AID 2283051); settings: primary human coronary artery smooth muscle cells; actives raise or lower the signal;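 further: thrombomodulin protein level measured by ELISA 24 h after dosing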

Measured: AC50

C[Si]1(C)O[Si](C)(C)O[Si](C)(C)O[Si](C)(C)O1
inactive: all assays above

COc1ccc(S(=O)(=O)N2C(=O)[C@@](c3ccccc3OC)(N3C[C@H](O)C[C@H]3C(=O)N(C)C)c3cc(Cl)ccc32)c(OC)c1
inactive: all assays above

CCCCCCCCCCCCCO
active: [2] 36.1 µM | [3] 29.7 µM | [10] 26.9 µM | [13] 34.5 µM | [15] 33.3 µM | [16] 34.2 µM | [19] 34.4 µM | [20] 20.6 µM
inactive: all other assays above

Cc1ccccc1Cl
inactive: all assays above

Nc1ccc(S(=O)(=O)c2ccc(N)cc2)cc1
inactive: all assays above

COc1ccc2c(c1)c(CC(=O)O)c(C)n2C(=O)c1ccc(Cl)cc1
inactive: all assays above

C=CCc1ccc(O)c(OC)c1
inactive: all assays above
